Compound activity deposited in PubChem by several laboratories.
Shown are actives, neighbours in structure and some others; about 4.8% of the full set was active somewhere.
STAT1 activator – increases IFN-gamma driven STAT1 reporter signal; AID 932; hit rate 2.6% among 200,000; NIH 3T3 STAT1-luciferase reporter, luminescence; 100% = IFN-gamma alone, no compound; activation (% of control), % at 5.5 µM;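 active = activation above the screen-wide mean activation plus 3 SD, cut at about 130% in these data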;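 also: raw ratio to IFN-gamma control signal so 100% means no change and 0% no light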
NF-kB neuron act – raises NF-kB expression in human neuronal cells; NF-kB reporter expression; stronger effect = higher value; fold change at 12.5 µM; hit rate 1.6% among 190,000; in the data active = fold change above about 3.3
Wee1 degr inh – inhibitors of human Wee1 degradation; HeLa Luc-Wee1K328M stability, luciferase luminescence; 100% = proteasome inhibitor MG132 effect; reporter increase, % at 5 µM; hit rate 1.2% among 220,000; AID 1321;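 active = activation above the mean of all tested compounds plus 3 SD, set per screening run, cut at about 8.8% in these data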;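 also: cells exposed to compound for 20 h before luminescence read; 0% = DMSO alone and 100% = MG132 at 30 µM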
Target sequence (P30291 whole entry K328M): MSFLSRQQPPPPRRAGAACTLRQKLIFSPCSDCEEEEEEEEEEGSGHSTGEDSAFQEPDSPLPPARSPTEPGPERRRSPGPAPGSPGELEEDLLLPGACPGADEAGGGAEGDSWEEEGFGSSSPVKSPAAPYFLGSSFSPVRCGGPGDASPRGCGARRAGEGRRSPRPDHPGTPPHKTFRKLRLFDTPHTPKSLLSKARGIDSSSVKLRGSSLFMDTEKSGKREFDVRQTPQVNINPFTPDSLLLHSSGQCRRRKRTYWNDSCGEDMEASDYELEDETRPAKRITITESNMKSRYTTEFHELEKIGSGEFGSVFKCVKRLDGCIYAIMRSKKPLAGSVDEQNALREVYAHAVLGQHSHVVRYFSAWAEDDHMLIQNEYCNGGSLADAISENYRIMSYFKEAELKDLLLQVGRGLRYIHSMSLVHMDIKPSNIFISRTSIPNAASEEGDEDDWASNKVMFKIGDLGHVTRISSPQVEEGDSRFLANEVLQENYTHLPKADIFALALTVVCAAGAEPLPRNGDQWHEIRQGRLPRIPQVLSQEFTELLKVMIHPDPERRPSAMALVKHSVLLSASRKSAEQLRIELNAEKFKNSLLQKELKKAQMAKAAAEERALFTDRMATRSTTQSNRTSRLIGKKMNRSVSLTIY
Hsp70 activator – transcriptional activators of Hsp70. HeLa Hsp70 promoter luciferase reporter, luminescence; scaled: vehicle 0, proteasome-inhibitor control 100%. activation, % at 10 µM. hit rate 0.04% among 200,000. AID 1203;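 active = activation above the mean across all tested compounds plus 3 SD, cutoff set per campaign, cut at about 5.5% in these data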;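 also: 100% = MG132 at 30 µM as the positive control and 0% = DMSO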
APP transl inh – APP translation inhibition. SH-SY5Y APP 5'UTR-luciferase reporter, luminescence. inhibition, % at 2 µM. hit rate 0.82% among 190,000;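 active = inhibition above a set limit, derived from the sample mean plus 3 SD, cut at about 45% in these data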
APP 5'UTR act – APP 5'UTR luciferase reporter activation; AID 1276; SH-SY5Y APP 5'UTR luciferase reporter, luminescence; zero percent = DMSO vehicle wells; hit rate 1% among 190,000; activation, % at 2 µM;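 active = activation above a set limit, based on mean plus 3 SD of controls, cut at about 140% in these data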
Numbers without * were called inactive; · = no result given.

SMILES	STAT1 activator	NF-kB neuron act	Wee1 degr inh	Hsp70 activator	APP transl inh	APP 5'UTR act
COc1ccc(NCc2nc3ccccc3n2CCOc2ccc(C)cc2)cc1	99	1.8	-3	0	-17	17
CCOC(=O)CN1C(=O)C(CC)Oc2ccccc21 (centres undefined)	100	1.2	17*	1	-18	18
Cc1sc(NC(=O)COc2ccccc2)c(C#N)c1-c1ccccc1	116	1.4	9.6*	0	-2	2
CCC(CC)c1nnc(NC(=O)CN2C(=O)c3ccccc3C2=O)s1	96	1.2	-2	0	-4	4
CCOC(=O)Cc1csc(NC(=O)c2cccc(OC)c2)n1	98	1.1	0	0	-13	13
Cc1nn(C)c(C)c1NC(=O)Nc1cccc(C(F)(F)F)c1	97	1.7	2	0	4	-4
CCC(C)(C)c1ccc(Oc2ccc(N)cc2)cc1	34	0.27	-2	-1	80*	-80
N#CC(C#N)=C1C=CC=CN1/C(=C\c1ccco1)C(=O)c1ccccc1	116	1.2	7	1	96*	-96
COc1ccc(N=C2C(=Nc3ccc(OC)cc3)N(c3ccccc3)C(=S)N2C(=O)c2ccc(Cl)cc2)cc1	118	6.8*	5	1	-10	10
CCOC(=O)c1ccc(NC(=O)C2CCN(C(=O)c3ccc(OC)c(OC)c3)CC2)cc1	96	1.1	1	0	-1	1
O=C(Cn1c(=S)[nH]c2ccccc2c1=O)NCCc1ccccc1	95	1.1	9.5*	0	-5	5
CSc1nc(N(C)NC(=O)c2ccc(Cl)cc2)c2ccccc2n1	109	2.6	-2	1	95*	-95
O=C(CSc1nnc2c(n1)[nH]c1ccccc12)OCc1ccccc1	106	·	-2	0	-4	4
O=C1c2ccccc2C(=O)N1CCSc1ccccc1	138*	3.1	2	1	-62	62
Cn1cnc2cc(NCc3cccs3)ccc21	112	1.9	2	0	-13	13
Cc1cc(OC(C)C)nc(-c2ccccc2O)n1	100	1.3	3	0	3	-3
CCCOc1ccc(/C(O)=C2/C(=O)C(=O)N(CCCn3ccnc3)C2c2ccc(C)o2)cc1 (centres undefined)	·	·	9.7*	·	·	·
O=C1c2ccccc2C(=O)C12OC2c1ccc(Cl)cc1Cl (centres undefined)	100	4.1*	2	0	25	-25
Cc1cccc(-n2ncc3c(N4CCCc5ccccc54)ncnc32)c1	141*	2.8	9	0	-46	46
O=C(CCNc1ccccc1)c1ccc2c(c1)OCO2	148*	3.1	2	0	-55	55
CCC(=O)NC(=S)Nc1ccc2oc(-c3ccc(OC)cc3)nc2c1	125	1.8	1	0	-137	137*
NC(=S)N=Nc1c(O)n(Cc2ccc(Br)cc2)c2ccccc12	96	1.1	4	0	58*	-58
O=[N+]([O-])c1cc(O)c2ncccc2c1	97	5.8*	-3	0	29	-29
COc1nc(C)ccc1-c1noc(-c2ccccn2)n1	124	4.2*	4	0	-24	24
O=C(O)CCc1ccc(-c2ccc(Br)cc2)n1Cc1ccco1	96	1	0	0	6	-6
SMILES	STAT1 activator	NF-kB neuron act	Wee1 degr inh	Hsp70 activator	APP transl inh	APP 5'UTR act
O=C1NC(=S)S/C1=C/c1ccc(N2CCOCC2)o1	102	1.2	2	0	13	-13
O=C(CCSc1ccccc1)N1CCN(c2ccccc2)CC1	131*	2.5	1	0	-58	58
CCN(CC)c1ccc2c(c1)OC(N)=C(C#N)C2c1cccnc1 (centres undefined)	88	3.5*	0	1	94*	-94
COc1ccc(Nc2nc3ccccc3c(=O)[nH]2)cc1	·	·	-3	·	·	·
C/C(Cn1nnc2ccccc21)=N/OC(=O)c1c(F)cccc1F	97	1.1	0	0	-20	20
Fc1ccc2nc(Nc3ccccc3)sc2c1	140*	3.7*	11*	0	-66	66
Cc1cc(C)c2c3c(sc2n1)C(=O)N(Cc1ccccc1)CC(=O)N3	103	0.87	0	0	-2	2
C=CCn1c(C)cc(C2=NNC(=NCc3ccccc3)SC2)c1C	112	2.8	0	0	-139	139*
Cc1ccc(NC(=O)Nc2cccc([N+](=O)[O-])c2)cc1F	123	1.6	-1	0	-102	102
O=C(Nc1ccc(Cl)cc1)C(c1ccccc1)N(CCO)CCO (centres undefined)	107	4.3*	2	0	-10	10
C/C(CC(=O)NC12CC3CC(CC(C3)C1)C2)=N\NC(=O)Cc1cccs1	92	1.2	5	0	·	·
Cc1ccsc1C(=O)OCC(=O)Nc1sccc1C(N)=O	132*	1.7	0	0	-60	59
COc1ccc(NC(=O)/C=C/c2ccccc2)cn1	141*	2.9	8	0	-85	85
O=C1C2CC=C(Cl)CC2C(=O)N1CCc1ccccc1 (centres undefined)	95	1.4	3	0	-11	11
CC(C)(C)n1ncc2c(=O)n(CC(=O)NCc3ccco3)cnc21	127	1.9	2	0	-70	70
CCc1nnc(NC(=O)c2sc3nc4c(cc3c2N)CCCCCC4)s1	128	2	0	0	-12	12
CCOC(=O)C1=C(CSc2nc(-c3ccccc3)ccc2C#N)OC(N)=C(C#N)C1c1ccc(OC)cc1 (centres undefined)	147*	2.5	1	0	-95	95
Cc1cc(C)c2c(N)c(C(=O)c3ccc(Cl)c(Cl)c3)sc2n1	107	1.1	-1	0	-7	7
COc1ccc(N=CC2=C(O)c3ccccc3C2=O)cc1	96	1.4	4	0	-137	137*
O=C(/C=C/Nc1ccccc1C(=O)O)c1cccs1	143*	0.98	1	0	-50	50
COc1ccc(CC(=O)Nc2nc(-c3cccc([N+](=O)[O-])c3)cs2)cc1	98	1.3	10*	0	-3	3
Nc1nc(SCC(=O)NC2CCCCCC2)[nH]c(=O)c1-c1ccccc1	101	1	-1	0	25	-25
COC(=O)c1ccnc(SCC(=O)c2ccccc2)c1	132*	2	1	0	-119	119
COc1cccc2sc(Nc3nc4ccc(NC(C)=O)cc4s3)nc12	132*	1.1	-1	0	14	-14
CC(C)CC1(C)NC(=O)N(CC(=O)NC(=O)Nc2ccc3c(c2)OCCO3)C1=O (centres undefined)	107	0.91	1	0	7	-7
COCCNC(=O)c1noc2c1CCc1cc(OC)ccc1-2	128	2.6	2	0	-102	102
COC(=O)c1c(-c2snnc2C)n[nH]c1C	·	·	-2	·	·	·
Nc1nc(Nc2ccccc2F)nc(NCc2ccccc2)c1[N+](=O)[O-]	·	·	9.6*	·	·	·
